These results are taken from PubChem BioAssay AID2228 (National Center for Advancing Translational Sciences (NCATS), 2010).

The source made the active and inactive calls.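 How the source made its calls: active means any rise in protein melting temperature, meaning a thermal shift above zero; inactive means the rest.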

In this experiment the target is Luciferin 4-monooxygenase (Photinus pyralis) (UniProt P08659). The experiment in a line: Thermal Shift Assay for Inhibitors of FLuc (Firefly Luciferase, Photinus pyralis) in Presence of ATP. The note with it: Purified FLuc with ATP, SYPRO Orange thermal shift; at 200 µM; active compounds read high. The text has this: Firefly (Photinus pyralis) luciferase (FLuc) is widely used as a reporter in biological assays. […] In order to determine if FLuc thermal stabilization parallels inhibitor potency, a fluorescence-based thermal denaturation assay was developed in this present study. An environmentally sensitive fluorescence dye, SYPRO Orange (Invitrogen, presently Life Technologies) was utilized to monitor the fluorescence change as a function of temperature. The dye preferentially binds to the hydrophobic regions of the protein, and its high signal-to-noise ratio, large Stokes shift and high excitation wavelength make it ideal for thermal shift application. In this assay, the melting temperature (Tm) (the inflection point of the protein melt transition) was assessed for each sample tested. Differences in the Tm between controls and compound-containing samples were determined (the thermal shift or delta Tm), and compounds were ranked by the degree of their thermal shift at the top concentration (200 uM). […] FLuc catalyzes light production in bioluminescent organisms. The reaction requires luciferin, ATP and O2 as substrate, and it includes the formation of a luciferyl-AMP intermediate and the subsequent production of light, AMP, oxyluciferin and CO2. In this study, PTC124 and analogues were evaluated for their potential to stabilize FLuc in the absence and presence of ATP. This particular BioAssay is in the presence of ATP. See related BioAssay "Thermal Shift Assay for Inhibitors of FLuc (Firefly Luciferase, Photinus pyralis) in the Absence of ATP" See [6] for more details on this assay and related studies. Welch, et al. PTC124 targets genetic disorders caused by nonsense mutations. Nature 447 (2007) 87-91. D.S. Auld, N. Thorne, W.F. Maguire, and J. Inglese, Mechanism of PTC124 activity in cell-based luciferase assays of nonsense codon suppression. Proc Natl Acad Sci U S A 106 (2009) 3585-90. D.S. Auld, N. Thorne, D.T. Nguyen, and J. Inglese, A specific mechanism for nonspecific activation in reporter-gene assays. ACS Chem Biol 3 (2008) 463-70. [4]F.H. Niesen, H. Berglund, and M. Vedadi, The use of differential scanning fluorimetry to detect ligand interactions that promote protein stability. Nat Protoc 2 (2007) 2212-21. J.R. de Wet, K.V. Wood, M. DeLuca, D.R. Helinski, and S. Subramani, Firefly luciferase gene: structure and expression in mammalian cells. Mol Cell Biol 7 (1987) 725-37. Auld, et al. Molecular Basis for the High Affinity Binding and Stabilization of Firefly Luciferase by PTC124. Proc Natl Acad Sci U S A, accepted.
Sequence of Luciferin 4-monooxygenase (Photinus pyralis) (P08659 whole entry, looked up): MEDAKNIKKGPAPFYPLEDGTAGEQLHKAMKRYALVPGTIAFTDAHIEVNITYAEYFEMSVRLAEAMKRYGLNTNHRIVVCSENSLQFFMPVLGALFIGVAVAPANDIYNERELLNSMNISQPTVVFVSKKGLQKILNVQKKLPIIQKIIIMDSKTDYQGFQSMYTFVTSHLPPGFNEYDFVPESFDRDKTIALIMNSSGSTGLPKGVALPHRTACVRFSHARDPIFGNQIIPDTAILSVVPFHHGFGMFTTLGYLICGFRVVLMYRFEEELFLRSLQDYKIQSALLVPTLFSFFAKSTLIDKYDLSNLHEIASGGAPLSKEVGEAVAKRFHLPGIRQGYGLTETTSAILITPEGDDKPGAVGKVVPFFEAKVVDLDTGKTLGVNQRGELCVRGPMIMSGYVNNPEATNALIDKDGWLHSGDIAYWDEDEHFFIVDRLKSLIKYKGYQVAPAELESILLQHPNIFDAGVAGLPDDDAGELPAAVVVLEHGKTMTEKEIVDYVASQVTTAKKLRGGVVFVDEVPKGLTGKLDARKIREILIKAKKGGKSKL
Assay Protocol: 1.8 uM FLuc was tested in Tris-acetate buffer (pH 7.6) or phosphate buffer saline (pH 7.4). ATP final concentration was 2 mM. Compounds were tested at 200 uM. Data was captured on an iQ5 Real Time PCR Detection system (Bio-Rad) using a temperature range from 20 to 95C in increments of 1C and a ramping rate of 0.1C/s. Fluorescence intensity changes (Ex 490/Em 575 nm) were monitored with a charge-coupled device (CCD) camera. Buffer: 50 mM Tris-acetate, pH 7.6 (with or without 2 mM ATP); 1X PBS, pH 7.4 (with or without 2 mM ATP)
In the case of `O=C(O)c1cccc(-c2noc(-c3ccccc3F)n2)c1`, the thermal shift (delta Tm) was 13.1 C (active).
Turning to `O=C(O)c1ccc(-c2noc(-c3ccccc3F)n2)cc1`, the thermal shift (delta Tm) was 11.6 C (active).
`Nc1ncnc2c1ncn2[C@@H]1O[C@H](COP(=O)(O)OC(=O)c2cccc(-c3noc(-c4ccccc4F)n3)c2)[C@@H](O)[C@H]1O`: the thermal shift (delta Tm) is 12.6 C (active).
For `O=C(O)c1ccccc1-c1noc(-c2ccccc2F)n1` the value was 5.48 C (active).
For `NC(=O)c1ccccc1-c1noc(-c2ccccc2F)n1` the value was 3.72 C (active).
In the case of `O=C(O)c1cccc(-c2noc(-c3cccc(Cl)c3)n2)c1`, the thermal shift (delta Tm) was 11.8 C (active).
Regarding `Fc1ccccc1-c1nc(-c2cccc(-c3nn[nH]n3)c2)no1`, the thermal shift (delta Tm) is 6.04 C (active).
Take `NC(=O)c1cccc(-c2noc(-c3ccccc3F)n2)c1`: the thermal shift (delta Tm) is 6.12 C (active).
